Each structure is given as a SMILES string. The source made the active and inactive calls. Rule for the calls: active = hit-call score of the fitted dose curve at least 0.9, where 1 is the maximum; inconclusive = response in the unintended direction; inactive = score below 0.9.

The nature of this test: Tanguay_ZF_120hpf_MORT_legacy: (Legacy) Oregon State University Tanguay Lab 120 Hour Post-fertilization zebrafish Assay for Mortality (AID 2283633). The procedure: Tanguay_ZF_120hpf_legacy is a whole embryo, multiplexed endpoint assay using zebrafish larvae exposed for 120 hours post fertilization on a 96-well plate.Tanguay_ZF_120hpf_MORT_legacy is one of one assay component(s) measured or calculated from the Tanguay_ZF_120hpf_legacy assay. It is designed to make measurements of embryonic mortality as detected with brightfield microscopy of developing zebrafish embryos.Data from the assay component Tanguay_ZF_120hpf_MORT_legacy was analyzed into 1 assay endpoints. This assay endpoint, Tanguay_ZF_120hpf_MORT_legacy, was analyzed in the positive analysis fitting direction relative to DMSO as the negative control and baseline of activity. Using a type of viability reporter, gain-of-signal activity can be used to understand changes in developmentals as they relate to the whole embryo. To generalize the intended target to other relatable targets, this assay endpoint is annotated to the embryonic mortality intended target family, where the subfamily is embryonic mortality.
Zebrafish husbandry: Tropical 5D wild-type adult zebrafish were housed in at an approximate density of 1000 per 100 gallon tank at the Sinnhuber Aquatic Research Laboratory, Oregon State University, Corvallis, OR. Each tank was kept at standard laboratory conditions of 28C on a 14-h light/10-h dark photoperiod in fish water consisting of reverse osmosis water supplemented with a commercially available salt (Instant Ocean). Spawning funnels were placed into the tanks the night prior, and embryos were collected and staged. To increase bioavailability, the chorion was enzymatically removed using pronase (63.6mg/ml, >/= 3.5U/mg, Sigma-Aldrich: P5147) at 4 hours post fertilization (hpf) using a custom automated dechorionator.Chemical exposures: Six hpf dechorionated embryos were placed 1 embryo per well in a 96-well plate prefilled with 90 ul of EM using automated embryo placement systems (AEPS). Ten microliters of each row of dilution plate 2 was added to 2 exposure plates. The final DMSO concentration used was 0.64% (vol/vol). Thirty-two embryos were also exposed to 5uM trimethyltin chloride (positive control). Plates were sealed to prevent evaporation and foil covered to reduce light exposure and kept in a 28C incubator. Embryos were statically exposed until 120 hpf. At 24 hpf, embryos were assessed for photomotor response using a custom photomotor response analysis tool (PRAT) and for developmental toxicity endpoints (MO24: mortality at 24 hpf, DP: developmental progression, SM: spontaneous movement, and NC: notochord distortion). At 120 hpf, locomotor activity was measured using Viewpoint Zebralab and assessed for 18 endpoints. Zebrafish acquisition and analysis program (ZAAP), a custom program designed to inventory, acquire, and manage zebrafish data, was used to collect developmental endpoints as either present or absent (i.e., binary responses were recorded). If mortality occurred for an embryo (at either 24 or 120 hpf), the non-mortality endpoints were not measured.
Regarding `CCOc1ccc(C(C)(C)COCc2cccc(Oc3ccccc3)c2)cc1`, the outcome was inactive. The result for `ClC(Cl)(Cl)c1ccccc1` reads “inactive”; that for `OCC1CO1` (stereo not given), “inactive”; that for `CCOC(=O)c1ccccc1C(=O)OCC`, “inactive”. On to `CC(C)(C)c1ccc(O)cc1`, for which the molecule was classed as inactive.

Regarding `CSC(C)(C)C=NO`, the outcome was inactive. For `ClC(Cl)c1ccccc1` the value was “inactive”; for `CCOP(=S)(OCC)SCSCC`, “inactive”.

With `CCOS(=O)(=O)OCC`, the outcome was inactive.

Regarding `CC(Cc1ccc(OCC(=O)O)cc1)NCC(O)c1csc(C(F)(F)F)n1` (stereo not given), the result was inactive. For `CCOP(=S)(Oc1ccc([N+](=O)[O-])cc1)c1ccccc1` (stereo not given) the value was “inactive”; for `O=[N+]([O-])c1ccc(Cl)c(Cl)c1`, “inactive”; for `c1cc2c3c(cccc3c1)CC2`, “inactive”. As for `CCNc1nc(Cl)nc(NC(C)(C)C)n1`, the molecule was classed as inactive. The result for `CC(Cl)(Cl)C(=O)O` reads “inactive”; that for `CCCCN(CCCC)SN(C)C(=O)Oc1cccc2c1OC(C)(C)C2`, “inactive”; that for `O=[N+]([O-])c1ccccc1`, “inactive”. On to `O=P(Oc1ccccc1)(Oc1ccccc1)Oc1ccccc1`, for which the outcome was inactive. The result for `CCCN(CCC)c1c([N+](=O)[O-])cc(C(C)C)cc1[N+](=O)[O-]` reads “inactive”; that for `O=C(O)C(Cl)Cl`, “inactive”; that for `Cc1ccc(N)cc1N`, “inactive”. The result for `[N-]=[N+]=[N-]` reads “inactive”; that for `CN(C)C(=O)Cl`, “inactive”.

As to `O=P1(N(CCCl)CCCl)NCCCO1` (stereo not given), the molecule was classed as inactive. The result for `CCN(CC)c1ccccc1` reads “inactive”; that for `CCCCc1ccccc1`, “inactive”; that for `COCCOCCO`, “inactive”. `Nc1cc2c3c(c1)C(c1ccccc1)=N[C@@H](NC(=O)c1cccnc1)C(=O)N3CC2`: the outcome was inactive. For `Cc1cccc(N)c1` the value was “inactive”; for `c1ccc(OP(Oc2ccccc2)Oc2ccccc2)cc1`, “inactive”; for `CCC(C)(C)c1ccc(O)cc1`, “inactive”. For `O=C(O)C1C(C(=O)O)C2(Cl)C(Cl)=C(Cl)C1(Cl)C2(Cl)Cl` (stereo not given) the value was “inactive”; for `CC(C)(C)OOC(C)(C)C`, “inactive”; for `CCCCCCCc1ccc(O)cc1`, “inactive”. For `CCCCN(CCCC)N=O` the value was “inactive”; for `Cc1ccc(O)cc1C`, “inactive”.

Turning to `Nc1ccc2ccccc2c1`, the outcome was inactive. The result for `c1ccc2c(c1)Nc1ccccc1S2` reads “inactive”. The result for `CCC1(c2ccccc2)C(=O)N=C(O)NC1=O` (stereo not given) reads “inactive”. For `Nc1ccc(Cl)cc1` the value was “inactive”.

The record behind these values is PubChem BioAssay (EPA / NIEHS).
